Test results reported in ChEMBL document CHEMBL3988442, “University of Dundee, Small-Polar-MMV Screening Library” (2021).
For some assays here: Results with a measured potency or affinity are listed apart.

Columns and labels:
Parameters in all cases: scale not given: direction of the effect not stated beside the values
[1] = molecular target: Protein translocase subunit SecA (Escherichia coli (strain K12)) (UniProt P10408); assay: Assay to Identify E. coli SecA ATPase Inhibitors; format: functional; settings: 30 µM
[2] = molecular target: T1, Ubiquitin-activating enzyme e1, putative (Leishmania donovani (strain BPK282A1)) (UniProt E9BSI1); assay: Leishmania donovani Ubiquitin Activating Enzyme (LdE1); format: functional; settings: 30 µM
T1 sequence (whole entry): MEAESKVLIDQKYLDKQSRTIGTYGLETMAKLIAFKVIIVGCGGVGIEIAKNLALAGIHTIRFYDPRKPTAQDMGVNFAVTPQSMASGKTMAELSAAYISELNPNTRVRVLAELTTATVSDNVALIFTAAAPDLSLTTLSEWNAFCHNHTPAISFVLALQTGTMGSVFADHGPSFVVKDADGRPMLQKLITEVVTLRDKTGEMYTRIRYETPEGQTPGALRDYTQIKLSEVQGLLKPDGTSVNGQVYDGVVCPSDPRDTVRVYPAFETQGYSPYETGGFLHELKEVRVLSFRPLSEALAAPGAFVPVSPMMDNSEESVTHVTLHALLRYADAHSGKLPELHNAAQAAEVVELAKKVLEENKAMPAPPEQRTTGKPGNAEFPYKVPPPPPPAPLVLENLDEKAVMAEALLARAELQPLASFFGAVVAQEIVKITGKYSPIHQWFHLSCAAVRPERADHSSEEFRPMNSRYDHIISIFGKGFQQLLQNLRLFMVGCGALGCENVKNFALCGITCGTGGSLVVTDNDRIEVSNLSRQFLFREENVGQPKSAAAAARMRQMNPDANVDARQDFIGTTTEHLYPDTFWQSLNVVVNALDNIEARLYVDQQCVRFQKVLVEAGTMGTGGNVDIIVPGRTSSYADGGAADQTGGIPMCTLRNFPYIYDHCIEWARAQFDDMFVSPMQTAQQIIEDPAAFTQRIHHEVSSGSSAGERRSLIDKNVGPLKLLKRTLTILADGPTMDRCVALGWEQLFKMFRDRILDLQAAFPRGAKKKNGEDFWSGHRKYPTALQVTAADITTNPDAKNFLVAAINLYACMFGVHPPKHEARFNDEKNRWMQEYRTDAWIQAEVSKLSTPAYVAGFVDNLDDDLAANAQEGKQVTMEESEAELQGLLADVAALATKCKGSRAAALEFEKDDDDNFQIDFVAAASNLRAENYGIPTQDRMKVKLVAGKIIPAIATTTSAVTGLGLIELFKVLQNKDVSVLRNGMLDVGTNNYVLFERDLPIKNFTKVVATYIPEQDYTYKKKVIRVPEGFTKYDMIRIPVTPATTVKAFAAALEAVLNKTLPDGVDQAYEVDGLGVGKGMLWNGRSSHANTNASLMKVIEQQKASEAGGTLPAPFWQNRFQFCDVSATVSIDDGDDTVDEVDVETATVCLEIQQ

[3] = molecular target: AMP-activated protein kinase, AMPK (Homo sapiens) (UniProt P54646+O43741+P54619+Q9UGJ0+Q9Y478+Q13131+Q9UGI9); assay: AMP-dependent Kinase enzyme assay. An in vitro enzyme assay that detects ADP turnover that is directly proportional to AMPK activity. This uses naive AMPK that is activated during the assay with MK-8722; format: functional; settings: 30 µM
[4] = molecular target: Sialic acid-binding Ig-like lectin 9 (Homo sapiens) (UniProt Q9Y336); assay: Hs-Siglec9 ALPHAscreen SOP 20170721; settings: 10 µM
Trypanosoma cruzi = assay: Trypanosoma cruzi phosphomannomutase and mannose-1-phosphate guanylyltransferase assay; format: functional; settings: 10 µM
[5] = molecular target: T2, Arginase-2, mitochondrial (Homo sapiens) (UniProt P78540); assay: in vitro enzyme assay to detect the production of urea directly proportional to the activity of Arginase II; format: functional; settings: 33.3 µM; further: in the data most compounds retested in dose-response had high values
T2 sequence (whole entry): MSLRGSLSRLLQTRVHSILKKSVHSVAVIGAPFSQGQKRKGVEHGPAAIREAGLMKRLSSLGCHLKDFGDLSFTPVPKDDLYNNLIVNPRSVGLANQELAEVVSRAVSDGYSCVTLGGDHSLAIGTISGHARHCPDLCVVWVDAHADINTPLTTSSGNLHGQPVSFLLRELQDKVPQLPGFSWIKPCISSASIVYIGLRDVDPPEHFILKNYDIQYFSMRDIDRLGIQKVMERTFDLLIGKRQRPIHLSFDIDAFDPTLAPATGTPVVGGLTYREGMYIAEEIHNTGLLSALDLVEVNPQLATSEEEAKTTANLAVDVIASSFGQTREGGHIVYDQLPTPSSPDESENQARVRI

[6] = molecular target: T3, Proteasome subunit beta (Trypanosoma cruzi) (UniProt O96673); assay: Trypanosoma cruzi proteasome chymotrypsin-like activity (TcProtChymo) assay.; further: in the data most compounds retested in dose-response had high values; format: functional; settings: 9.37 µM
T3 sequence (whole entry): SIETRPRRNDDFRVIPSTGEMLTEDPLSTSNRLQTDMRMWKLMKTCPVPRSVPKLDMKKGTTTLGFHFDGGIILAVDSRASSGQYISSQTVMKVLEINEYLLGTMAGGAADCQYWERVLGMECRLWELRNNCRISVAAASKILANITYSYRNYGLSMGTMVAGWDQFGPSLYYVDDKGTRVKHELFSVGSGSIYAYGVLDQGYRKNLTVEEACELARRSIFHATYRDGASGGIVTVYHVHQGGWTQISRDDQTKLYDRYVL

Homo sapiens = species on record: Homo sapiens; assay: To identify inhibition of the IFN signalling (Jak-Stat) pathway via expression of an eGFP reporter gene under the control of an IFN-stimulated response element (ISRE) containing MxA promoter.; format: functional; settings: 30 µM
[7] = molecular target: T4, Tyrosyl-tRNA synthetase, putative (Trypanosoma cruzi (strain CL Brener)) (UniProt Q4DSP6); assay: Trypanosoma cruzi tyrosyl tRNA synthetase (TcYRS) _High Tyrosine SOP; format: functional; settings: 30 µM; further: in the data most compounds retested in dose-response had high values
T4 sequence (whole entry): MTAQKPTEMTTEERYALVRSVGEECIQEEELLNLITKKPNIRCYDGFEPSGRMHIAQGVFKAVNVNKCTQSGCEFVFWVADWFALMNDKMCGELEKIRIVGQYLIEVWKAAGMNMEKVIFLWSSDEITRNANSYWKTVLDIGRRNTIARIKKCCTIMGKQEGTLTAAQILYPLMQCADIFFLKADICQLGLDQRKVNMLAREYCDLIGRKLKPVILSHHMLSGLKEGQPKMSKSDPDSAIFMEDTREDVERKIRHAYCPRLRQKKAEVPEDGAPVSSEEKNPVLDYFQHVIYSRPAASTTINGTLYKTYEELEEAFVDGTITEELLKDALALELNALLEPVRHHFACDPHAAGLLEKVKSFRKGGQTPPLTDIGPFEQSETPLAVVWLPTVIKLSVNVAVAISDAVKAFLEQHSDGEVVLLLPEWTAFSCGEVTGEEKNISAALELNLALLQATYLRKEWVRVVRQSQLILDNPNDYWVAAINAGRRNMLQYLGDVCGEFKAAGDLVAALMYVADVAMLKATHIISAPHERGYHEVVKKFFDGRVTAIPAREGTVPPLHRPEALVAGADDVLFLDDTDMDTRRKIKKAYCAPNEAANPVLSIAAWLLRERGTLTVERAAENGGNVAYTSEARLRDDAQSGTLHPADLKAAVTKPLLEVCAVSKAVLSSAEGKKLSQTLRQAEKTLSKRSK

[8] = molecular target: T4, Tyrosyl-tRNA synthetase, putative (Trypanosoma cruzi (strain CL Brener)); assay: Trypanosoma cruzi tyrosyl tRNA synthetase (TcYRS) SOP; format: functional; settings: 30 µM
[9] = molecular target: Chromo domain-containing protein 1 (Saccharomyces cerevisiae (strain ATCC 204508 / S288c) (Baker's yeast)) (UniProt P32657); assay: ScCHD-1 Enzyme Inhibition Assay; format: functional; settings: 30 µM; further: in the data most compounds retested in dose-response had high values
Sequence of Chromo domain-containing protein 1 (Saccharomyces cerevisiae (strain ATCC 204508 / S288c) (Baker's yeast)) (P32657 whole entry, the tested form may be a part): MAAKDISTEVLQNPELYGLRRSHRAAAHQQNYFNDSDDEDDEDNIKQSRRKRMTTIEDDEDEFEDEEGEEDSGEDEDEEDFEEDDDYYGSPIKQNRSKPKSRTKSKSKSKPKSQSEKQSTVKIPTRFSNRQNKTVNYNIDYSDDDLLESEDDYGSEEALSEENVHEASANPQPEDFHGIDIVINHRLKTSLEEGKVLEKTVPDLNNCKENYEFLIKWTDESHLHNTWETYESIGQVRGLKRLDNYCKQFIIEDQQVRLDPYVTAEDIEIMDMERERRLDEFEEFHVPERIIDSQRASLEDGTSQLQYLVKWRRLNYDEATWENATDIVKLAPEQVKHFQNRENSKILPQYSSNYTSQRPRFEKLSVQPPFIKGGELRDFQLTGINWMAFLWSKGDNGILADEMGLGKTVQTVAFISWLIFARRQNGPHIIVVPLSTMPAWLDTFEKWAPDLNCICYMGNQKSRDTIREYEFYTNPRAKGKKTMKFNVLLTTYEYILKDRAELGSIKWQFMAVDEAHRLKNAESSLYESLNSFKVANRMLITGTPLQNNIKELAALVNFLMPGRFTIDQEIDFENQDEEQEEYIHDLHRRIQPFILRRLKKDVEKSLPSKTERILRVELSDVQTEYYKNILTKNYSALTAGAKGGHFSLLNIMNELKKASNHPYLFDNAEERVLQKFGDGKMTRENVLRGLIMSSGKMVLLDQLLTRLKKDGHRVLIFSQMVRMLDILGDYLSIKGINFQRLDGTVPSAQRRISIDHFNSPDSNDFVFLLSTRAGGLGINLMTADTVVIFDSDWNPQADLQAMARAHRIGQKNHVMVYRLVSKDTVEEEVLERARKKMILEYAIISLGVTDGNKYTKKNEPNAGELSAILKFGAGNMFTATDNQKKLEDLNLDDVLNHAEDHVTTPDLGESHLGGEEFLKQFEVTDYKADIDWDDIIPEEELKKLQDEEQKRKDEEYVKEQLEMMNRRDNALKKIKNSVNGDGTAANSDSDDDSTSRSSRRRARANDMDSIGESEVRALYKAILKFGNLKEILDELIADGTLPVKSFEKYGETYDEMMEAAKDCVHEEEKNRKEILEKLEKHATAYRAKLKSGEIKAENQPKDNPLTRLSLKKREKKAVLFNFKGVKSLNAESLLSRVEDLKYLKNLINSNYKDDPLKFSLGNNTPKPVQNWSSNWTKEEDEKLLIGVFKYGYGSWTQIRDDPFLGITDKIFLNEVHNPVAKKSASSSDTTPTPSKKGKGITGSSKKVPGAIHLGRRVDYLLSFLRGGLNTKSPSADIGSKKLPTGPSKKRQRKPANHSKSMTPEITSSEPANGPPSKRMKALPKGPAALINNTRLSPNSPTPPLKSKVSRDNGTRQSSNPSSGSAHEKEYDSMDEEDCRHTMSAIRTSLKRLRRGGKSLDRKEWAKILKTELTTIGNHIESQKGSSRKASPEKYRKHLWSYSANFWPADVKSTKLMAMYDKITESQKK

Sequence of Protein translocase subunit SecA (Escherichia coli (strain K12)) (P10408 whole entry): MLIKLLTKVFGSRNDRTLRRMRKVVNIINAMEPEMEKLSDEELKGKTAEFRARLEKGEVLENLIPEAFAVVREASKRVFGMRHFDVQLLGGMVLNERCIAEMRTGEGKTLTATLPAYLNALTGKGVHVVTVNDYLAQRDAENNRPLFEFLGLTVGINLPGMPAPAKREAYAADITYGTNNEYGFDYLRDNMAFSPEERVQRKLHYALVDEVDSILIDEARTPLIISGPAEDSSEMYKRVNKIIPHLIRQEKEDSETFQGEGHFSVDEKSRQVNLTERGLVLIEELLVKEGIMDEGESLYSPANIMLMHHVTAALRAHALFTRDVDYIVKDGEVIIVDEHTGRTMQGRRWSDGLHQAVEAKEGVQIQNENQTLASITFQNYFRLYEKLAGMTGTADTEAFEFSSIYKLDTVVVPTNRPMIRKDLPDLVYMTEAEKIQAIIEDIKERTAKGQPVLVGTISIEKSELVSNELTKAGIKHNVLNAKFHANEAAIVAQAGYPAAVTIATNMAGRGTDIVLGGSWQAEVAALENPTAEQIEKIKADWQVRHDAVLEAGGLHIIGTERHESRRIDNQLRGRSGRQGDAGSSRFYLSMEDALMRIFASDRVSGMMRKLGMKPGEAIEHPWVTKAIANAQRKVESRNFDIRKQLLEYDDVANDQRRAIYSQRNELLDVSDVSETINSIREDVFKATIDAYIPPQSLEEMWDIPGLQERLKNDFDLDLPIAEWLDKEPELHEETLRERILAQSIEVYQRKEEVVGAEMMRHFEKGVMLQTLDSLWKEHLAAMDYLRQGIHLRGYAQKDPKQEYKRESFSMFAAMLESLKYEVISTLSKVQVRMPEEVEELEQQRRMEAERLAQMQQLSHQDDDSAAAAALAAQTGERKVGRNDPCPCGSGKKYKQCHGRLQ
Sequence of Sialic acid-binding Ig-like lectin 9 (Homo sapiens) (Q9Y336 whole entry): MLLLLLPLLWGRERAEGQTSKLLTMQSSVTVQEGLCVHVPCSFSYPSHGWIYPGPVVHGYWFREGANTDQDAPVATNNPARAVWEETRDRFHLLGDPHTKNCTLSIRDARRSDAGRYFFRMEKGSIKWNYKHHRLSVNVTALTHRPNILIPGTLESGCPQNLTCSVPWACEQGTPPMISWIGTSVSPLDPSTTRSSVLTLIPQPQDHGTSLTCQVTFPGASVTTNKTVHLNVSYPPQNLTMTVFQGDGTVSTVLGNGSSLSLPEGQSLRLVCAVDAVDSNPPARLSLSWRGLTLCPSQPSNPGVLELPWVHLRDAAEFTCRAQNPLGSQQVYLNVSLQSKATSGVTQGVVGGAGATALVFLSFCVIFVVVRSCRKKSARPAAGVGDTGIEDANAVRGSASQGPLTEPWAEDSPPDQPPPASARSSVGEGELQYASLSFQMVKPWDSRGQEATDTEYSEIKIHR

Cc1n[nH]cc1CNc1ccc2c(c1)CN(C(=O)OC(C)(C)C)CC2
Percent Effect [1]: -2.19% | Percent Effect [2]: 5.2% | Percent Effect [3]: -9.51% | Percent Effect [4]: 0.686% | Percent Effect (Trypanosoma cruzi): 2.26% | Percent Effect [5]: -8.28% | Percent Effect [6]: 15.5% | Percent Effect (Homo sapiens): 68.8% | Percent Effect [7]: 2.15% | Percent Effect [8]: 3.7% | Percent Effect [9]: -6.66%

CCCC(=O)NCc1cc(Br)c(OC)c(OC)c1
Percent Effect [1]: -2.9% | Percent Effect [2]: 8% | Percent Effect [3]: -3.19% | Percent Effect [4]: 14.4% | Percent Effect (Trypanosoma cruzi): 6.72% | Percent Effect [5]: 15.6% | Percent Effect [6]: 5.41% | Percent Effect (Homo sapiens): 25.5% | Percent Effect [7]: 2.73% | Percent Effect [8]: 13.6% | Percent Effect [9]: -8.52%

Cc1ccc([C@]2(O)CC[C@H]3CN(Cc4cccc(Cl)c4Cl)C[C@H]32)nc1
Percent Effect [1]: -2.93% | Percent Effect [2]: 12.2% | Percent Effect [3]: 12.6% | Percent Effect [4]: -9.17% | Percent Effect (Trypanosoma cruzi): 1.98% | Percent Effect [5]: -0.232% | Percent Effect [6]: 17.8% | Percent Effect (Homo sapiens): 51.4% | Percent Effect [7]: 9.68% | Percent Effect [8]: 16.9% | Percent Effect [9]: -15.7%

COc1cccc(CN2CCCCCC2c2cccs2)c1O (stereo not given)
Percent Effect [1]: -0.394% | Percent Effect [2]: 0% | Percent Effect [3]: -1.74% | Percent Effect [4]: -0.0415% | Percent Effect (Trypanosoma cruzi): -3.65% | Percent Effect [5]: 4.52% | Percent Effect [6]: 15.8% | Percent Effect (Homo sapiens): 21.7% | Percent Effect [7]: -1.06% | Percent Effect [8]: 8.97% | Percent Effect [9]: -5.25%

COCCC(=O)N1CCC(c2noc3nc(C)cc(C(F)(F)F)c23)CC1
Percent Effect [1]: -0.633% | Percent Effect [2]: 6.76% | Percent Effect [3]: 7.83% | Percent Effect [4]: 4.3% | Percent Effect (Trypanosoma cruzi): -6.13% | Percent Effect [5]: -2.55% | Percent Effect [6]: 13.1% | Percent Effect (Homo sapiens): 8.05% | Percent Effect [7]: 2.15% | Percent Effect [8]: 6.49% | Percent Effect [9]: 9.94%

Cc1nc(C)n(CC2CN(c3ncccn3)Cc3nccn3C2)n1 (stereo not given)
Percent Effect [1]: -6.81% | Percent Effect [2]: 8.11% | Percent Effect [3]: -2.43% | Percent Effect [4]: 1.67% | Percent Effect (Trypanosoma cruzi): -3.42% | Percent Effect [5]: -2.73% | Percent Effect [6]: 6.44% | Percent Effect (Homo sapiens): 2.81% | Percent Effect [7]: 2.15% | Percent Effect [8]: 11.1% | Percent Effect [9]: -2.96%

NC(=O)Nc1cccc(Oc2ccccn2)c1
Percent Effect [1]: -0.17% | Percent Effect [2]: 0% | Percent Effect [3]: 11.3% | Percent Effect [4]: -0.357% | Percent Effect (Trypanosoma cruzi): -3.99% | Percent Effect [5]: -7.1% | Percent Effect [6]: 8.53% | Percent Effect (Homo sapiens): 0.913% | Percent Effect [7]: 3.19% | Percent Effect [8]: 2.6% | Percent Effect [9]: -0.275%

CC(C)(C)N1CC(C(=O)N2CCN(CCc3ccccc3)CC2)CC1=O (stereo not given)
Percent Effect [1]: -1.55% | Percent Effect [2]: 5.33% | Percent Effect [3]: -2.2% | Percent Effect [4]: 1.39% | Percent Effect (Trypanosoma cruzi): -3.6% | Percent Effect [5]: 1.56% | Percent Effect [6]: 17.1% | Percent Effect (Homo sapiens): 32.1% | Percent Effect [7]: 4.92% | Percent Effect [8]: 11.1% | Percent Effect [9]: -6.21%

CCN(c1ccc(C(=O)N2CCCC2)cc1)S(=O)(=O)CC
Percent Effect [1]: 2.05% | Percent Effect [2]: -1.39% | Percent Effect [3]: 3.96% | Percent Effect [4]: -5.1% | Percent Effect (Trypanosoma cruzi): -0.486% | Percent Effect [5]: 1.32% | Percent Effect [6]: 2.46% | Percent Effect (Homo sapiens): -27.1% | Percent Effect [7]: 1.05% | Percent Effect [8]: 0% | Percent Effect [9]: 2.93%

Cc1cccc(CN2C(=O)CC[C@@H]3[C@H]2CCN3Cc2ccc(C)s2)n1
Percent Effect [1]: -2.54% | Percent Effect [2]: 2.67% | Percent Effect [3]: 9.98% | Percent Effect [4]: 2.33% | Percent Effect (Trypanosoma cruzi): -1.57% | Percent Effect [5]: 0.233% | Percent Effect [6]: 9.43% | Percent Effect (Homo sapiens): 6.8% | Percent Effect [7]: -1.06% | Percent Effect [8]: -3.85% | Percent Effect [9]: 2.14%
